# Bioassay records from PubChem BioAssay.
# p53 reactivator – re-activators of mutant p53; H1299 p53-A138V BP100-luciferase reporter, luminescence, 24 h; Potency, µM (top dose mostly 92.2 µM), without a hit: at the top dose activity change, positive = activation, hits mostly activators; 0.063% of 320,000 active; AID 504706; active = well fitted activation curve with a large enough effect; inconclusive = small, poorly fitted or top-dose-only effect; inactive = no such curve, though single readings can be large or run the other way; note: potency is the fitted concentration of half-maximal effect; % of control where 0% means no effect; nearly all actives have a fitted effect of over 45% in size
#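 H1299 (p53-null), stable ts p53-A138V + BP100-Luc; 1000 cells/well, Opti-MEM/10% FBS; cpd 4 pt, 1:5; 24 h, 37 deg C, 5% CO2; detection reagent 10 min RT; luminescence.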
# Menin-MLL FL inh – menin-MLL binding inhibition, fluorescein peptide; Fluorescence polarization, fluorescein-MLL peptide displacement from menin; FP activity change, % at 61.4 µM; AID 1766; 290,000 tested, under 10 active; active = well fitted curve in the direction sought with a large enough effect in the polarisation, not every such curve was filed as active; inconclusive = small, poorly fitted or top-dose-only effect, or effect the other way, or a change in a side signal; inactive = no such curve, though single readings can be large or run the other way; the % refers to the polarisation; note: % of control where 0% means no effect
# MLL CXXC-DNA inh – MLL CXXC-DNA interaction inhibition; 0.037% of 290,000 active; Q03164; Potency, µM (highest dose often 115 µM), for inactives: top-dose activity change, negative = inhibition, actives largely listed as inhibitors; MLL-CXXC / FITC-HOXA9 DNA fluorescence polarization; AID 2662; active = well fitted inhibition curve with a large enough effect in the polarisation, with a control signal flat, not every such curve was filed as active; inconclusive = small, poorly fitted or top-dose-only effect, or effect the other way, or a change in a side signal; inactive = no such curve, though single readings can be large or run the other way; the % refers to the polarisation; note: potency is the fitted concentration of half-maximal effect
#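 Purified MLL-CXXC (added from a 7 uM solution) was preincubated 5 min at ambient with pinned compounds in 50 mM Tris-HCl pH 7.5, 50 mM NaCl, 1 mM DTT, 0.05% BSA. Fluorescein-labeled HOX-A9 DNA (50 nM solution) followed, 30 min, then polarization read.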
# Menin MLL FP TR – inhibitors of human menin-MLL interaction, mutant MLL peptide; 0.23% of 270,000 active; Menin + Texas Red MLL mutant peptide, fluorescence polarization; O00255; Potency, µM (series often up to 61.6 µM), without a hit: top-dose FP activity change, negative = inhibition, actives largely listed as inhibitors; active = well fitted inhibition curve with a large enough effect in the polarisation, with a control signal flat, not every such curve was filed as active; inconclusive = small, poorly fitted or top-dose-only effect, or effect the other way, or a change in a side signal; inactive = no such curve, though single readings can be large or run the other way; the % refers to the polarisation; note: potency is the fitted concentration of half-maximal effect; % of control where 0% means no effect
# ClpP mod – qHTS Assay for Activators of ClpP; ATP-dependent Clp protease proteolytic subunit (Bacillus subtilis (strain 168)), P80244; purified B. subtilis ClpP, FRET peptide cleavage, 20 min; Potency, µM (series often up to 57.5 µM), for inactives: at the highest dose activity change, negative = active; 1.9% of 340,000 active; active = well fitted falling curve with a large enough effect; inconclusive = small, poorly fitted or top-dose-only effect; inactive = no such curve, though single readings can be large or run the other way; note: potency is the fitted concentration of half-maximal effect; the source files actives as falling curves though it sought activators and does not explain the sign; nearly all actives have a fitted effect of over 65% in size
# Target sequence (P80244 whole entry, looked up): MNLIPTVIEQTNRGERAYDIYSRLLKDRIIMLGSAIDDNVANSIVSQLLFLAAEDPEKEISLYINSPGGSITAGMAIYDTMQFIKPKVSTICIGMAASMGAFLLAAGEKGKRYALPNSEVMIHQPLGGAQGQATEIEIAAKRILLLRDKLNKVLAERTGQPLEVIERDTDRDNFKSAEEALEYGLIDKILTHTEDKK
#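 Buffer: 100 mM Tris/HCl pH8, 100 mM KCl, 0.05% low protease BSA, 2.5% glycerol, 0.01% Tween-20. ClpP 10 microg/mL final; 20 min RT; delta FRET normalized to ADEP and DMSO controls.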
# Active calls of the source: *; ? = inconclusive; . = not tested or not shown; ! = not active in a repeat. The sample as a whole holds a higher share of hits than the screen did.
SMILES,p53 reactivator,Menin-MLL FL inh,MLL CXXC-DNA inh,Menin MLL FP TR,ClpP mod
CCCCCCCCCC[n+]1cccc2cc(Br)ccc21,.,.,.,.,-1%
Cc1cc(NS(C)(=O)=O)c(=O)n(Cc2c(F)cccc2Cl)c1,.,1,7%,-13%,5%
CCOC(=O)N1CCc2c(sc(NCc3cccs3)c2C(=O)Nc2cc(Cl)ccc2OC)C1,.,.,.,.,-7%
CS(=O)(=O)Nc1ccccc1C(=O)NCc1ccco1,-6%,5,0%,7%,28µM*
COc1cc(CNc2ccc3[nH]c(=O)[nH]c3c2)cc(Br)c1OCC(=O)NC(C)(C)C,1%,2,0%,0%,82%
CCc1ccc(NC(=O)C(=O)NNC(=O)c2ccc(OC)cc2)cc1,-1%,-2,0%,6%,.
CCCCc1c(C)c2ccc(OC)c(/C(C)=N\O)c2oc1=O,16%,4,3%,-6%,8.9µM*
Cc1c(CCO)c(=O)n2c([nH]c3ccccc32)c1C#N,-2%,-1,-8%,13%,4%
CC(C)Cn1c(-c2cccs2)nc2ccccc21,-3%,5,1%,-26%,50%
Cc1ccccc1OCCSc1nc2ccc(NC(=O)c3ccccc3)cc2s1,.,.,.,.,0%
Cc1ccc(CNS(=O)(=O)c2c(C)nc3sc(C)cn3c2=O)cc1,.,.,.,.,28µM*
O=C(COC(=O)CNC(=O)C1CCCCC1)NC1CC1,.,.,.,.,-1%
COC(=O)c1ccccc1NC(=O)NCc1ccccn1,-2%,2,0%,3%,28µM*
Fc1ccc(C2=CC(c3ccco3)n3ncnc3N2)cc1 (stereo not given),-7%,?,-3%,-8%,-28%
Cc1cccc(N2CCN(C(=O)c3sc4nc5n(c(=O)c4c3C)CCC5)CC2C)c1 (stereo not given),.,.,.,.,1%
O=C(Nc1ccc(-c2nnc(-c3ccco3)o2)cc1)C(c1ccccc1)c1ccccc1,3%,0,18%,-6%,28µM*
O=C(CC1C(=O)NCCN1C(=O)Nc1ccc(Cl)cc1)Nc1ccc(F)cc1 (stereo not given),-9%,0,11%,39%,.
S=c1[nH]nc(-c2cc3ccccc3o2)n1Cc1ccccc1,20%,6,-7%,1%,3.2µM*
Cc1cc(=O)[nH]c2nnc(SCC(=O)Nc3ccc(F)cc3F)n12,.,.,.,.,0%
CSc1nc(-c2ccccc2)c(-c2ccccc2)[nH]1,-11%,-1,2%,-23%,16µM*
CN(CCOc1ccccc1)C(=O)C1CCN(C(=O)c2ccc(F)cc2)CC1,-1%,.,-16%,.,22µM*
COc1cc(C2Nc3ccccc3C(=O)N2Cc2ccco2)cc(OC)c1OC (stereo not given),.,.,.,.,4%
Cc1oc2cc(OCC(=O)O)ccc2c(=O)c1Oc1ccccc1,2%,1,?,0%,-5%
COCCn1c(-c2ccc(OC(F)(F)C(F)C(F)(F)F)cc2)nc2c1c(=O)[nH]c(=O)n2CC(C)C (stereo not given),-3%,5,21%,?,28µM*
COc1ccc(Nc2nc(C)cc(-c3cc(-c4ccccc4)on3)n2)cc1,.,.,.,.,28µM*
SMILES,p53 reactivator,Menin-MLL FL inh,MLL CXXC-DNA inh,Menin MLL FP TR,ClpP mod
COc1ccc(-c2[nH]c(-c3ccc(Cl)cc3)nc2SCC(=O)NCC2CCCO2)cc1 (stereo not given),.,.,.,.,25µM*
COc1ccc(-c2cc(C(F)(F)F)nc(-n3cncn3)n2)cc1,-2%,4,21%,-1%,20µM*
c1ccc(N2N=C(c3cccs3)CC2c2ccco2)cc1 (stereo not given),-10%,9,-4%,?,16µM*
Cc1ccc2c(c1)[nH]c1c(=O)n(Cc3ccccn3)cnc12,8%,2,1%,4%,32µM*
CNc1ccc(/C=C2\C=Cc3ccccc32)cc1OC,.,.,.,.,-3%
CCN1CCN(Cc2ccc(NC(=O)Nc3ccccc3Cl)cc2)CC1,20µM*,7,14%,-5%,0%
CN(C)c1ccc(C2CCc3ccccc3N2C(=O)c2ccccc2)cc1 (stereo not given),.,.,.,.,-4%
C=C1NC(=O)c2cc(CN(C)c3ccc(C(=O)N[C@@H](CCC(=O)O)C(=O)O)s3)ccc2N1,.,-3,-6%,-3%,.
COc1ccc(-c2cnc3c(c2)CCC3(C#N)C#N)cc1,3%,-2,-4%,4%,16µM*
CCOc1ccccc1C(=O)Nc1c(C(=O)Nc2ccc(F)cc2)oc2ccccc12,.,.,.,.,32µM*
